We go through 4 molecules from ChEMBL document CHEMBL1961873, “Compounds: GSK PKIS; Assays: Nanosyn kinase panel” (2012).

In assay [1] the test system is Epidermal growth factor receptor (Homo sapiens), P00533 [T790M]. Particulars: at 1 µM.
Assay [2] has as its system Epidermal growth factor receptor (Homo sapiens), P00533 [L858R,T790M]. Particulars: at 0.1 µM.
The test system is the same in assay [3]. Particulars: at 1 µM.
The target of assay [4] is Ephrin type-A receptor 2 (Homo sapiens) (UniProt P29317). The following applies: at 0.1 µM.
Assay [5] shares this target. Particulars: at 1 µM.
Assay [6] deals with T1, Ephrin type-A receptor 3 (Homo sapiens) (UniProt P29320).
T1 sequence (whole entry): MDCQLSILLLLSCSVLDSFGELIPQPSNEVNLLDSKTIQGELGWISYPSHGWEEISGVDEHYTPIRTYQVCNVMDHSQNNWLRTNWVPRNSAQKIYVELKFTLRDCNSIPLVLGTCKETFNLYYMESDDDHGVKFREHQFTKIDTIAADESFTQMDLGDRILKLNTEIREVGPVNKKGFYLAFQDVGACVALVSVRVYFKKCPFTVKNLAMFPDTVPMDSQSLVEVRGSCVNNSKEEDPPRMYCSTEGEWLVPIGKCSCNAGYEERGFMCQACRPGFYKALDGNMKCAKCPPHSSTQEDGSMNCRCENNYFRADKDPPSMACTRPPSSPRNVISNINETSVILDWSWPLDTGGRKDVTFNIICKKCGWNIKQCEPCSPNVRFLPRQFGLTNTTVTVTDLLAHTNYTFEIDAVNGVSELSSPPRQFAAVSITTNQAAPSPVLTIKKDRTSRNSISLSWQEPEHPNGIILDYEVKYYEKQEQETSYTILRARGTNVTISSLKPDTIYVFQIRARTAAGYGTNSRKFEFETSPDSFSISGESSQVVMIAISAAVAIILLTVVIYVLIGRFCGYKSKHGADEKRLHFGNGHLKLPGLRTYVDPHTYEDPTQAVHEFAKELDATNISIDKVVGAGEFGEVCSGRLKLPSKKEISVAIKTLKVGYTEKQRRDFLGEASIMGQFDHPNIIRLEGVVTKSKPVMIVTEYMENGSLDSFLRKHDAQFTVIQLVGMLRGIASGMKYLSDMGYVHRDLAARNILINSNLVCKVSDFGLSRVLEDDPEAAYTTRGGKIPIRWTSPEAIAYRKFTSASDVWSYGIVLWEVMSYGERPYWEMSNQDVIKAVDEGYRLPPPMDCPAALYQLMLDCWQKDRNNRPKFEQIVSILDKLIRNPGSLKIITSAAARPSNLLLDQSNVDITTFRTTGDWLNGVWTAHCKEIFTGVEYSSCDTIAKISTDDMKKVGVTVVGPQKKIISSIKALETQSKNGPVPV
Particulars: at 0.1 µM.

Assay [7] addresses T1, Ephrin type-A receptor 3 (Homo sapiens). Particulars: at 1 µM.
Assay [8] deals with Ephrin type-A receptor 4 (Homo sapiens) (UniProt P54764). The following applies: at 0.1 µM.
Assay [9] shares this target. The following applies: at 1 µM.
For assay [10], the target named is T2, Ephrin type-B receptor 2 (Homo sapiens) (UniProt P29323).
T2 sequence (whole entry): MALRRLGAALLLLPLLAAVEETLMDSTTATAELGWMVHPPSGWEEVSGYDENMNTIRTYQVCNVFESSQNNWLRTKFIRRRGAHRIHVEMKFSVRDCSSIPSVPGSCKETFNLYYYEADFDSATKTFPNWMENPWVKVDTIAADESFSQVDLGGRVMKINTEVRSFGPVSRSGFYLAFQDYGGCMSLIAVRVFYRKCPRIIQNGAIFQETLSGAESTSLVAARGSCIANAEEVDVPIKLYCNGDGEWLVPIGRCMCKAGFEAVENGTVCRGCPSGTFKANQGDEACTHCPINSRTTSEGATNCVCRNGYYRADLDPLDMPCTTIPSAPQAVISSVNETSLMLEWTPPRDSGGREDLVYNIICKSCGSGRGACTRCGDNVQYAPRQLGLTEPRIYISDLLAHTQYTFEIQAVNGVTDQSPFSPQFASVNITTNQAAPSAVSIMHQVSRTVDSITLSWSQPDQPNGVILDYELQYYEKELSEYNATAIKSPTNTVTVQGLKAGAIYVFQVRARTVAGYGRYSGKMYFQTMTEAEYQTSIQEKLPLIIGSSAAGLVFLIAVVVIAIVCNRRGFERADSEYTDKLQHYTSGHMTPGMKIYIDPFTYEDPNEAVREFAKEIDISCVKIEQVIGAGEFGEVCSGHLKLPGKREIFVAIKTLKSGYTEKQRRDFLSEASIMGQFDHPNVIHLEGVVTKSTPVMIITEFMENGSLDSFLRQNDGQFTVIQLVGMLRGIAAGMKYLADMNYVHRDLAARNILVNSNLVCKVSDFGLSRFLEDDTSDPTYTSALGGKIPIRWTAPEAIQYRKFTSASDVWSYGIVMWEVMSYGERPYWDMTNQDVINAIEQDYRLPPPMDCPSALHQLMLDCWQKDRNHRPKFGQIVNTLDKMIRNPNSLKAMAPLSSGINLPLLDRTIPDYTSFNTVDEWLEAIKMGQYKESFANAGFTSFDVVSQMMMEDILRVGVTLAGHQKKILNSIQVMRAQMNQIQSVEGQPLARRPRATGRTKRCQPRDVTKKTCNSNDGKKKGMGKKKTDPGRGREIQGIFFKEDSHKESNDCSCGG
Particulars: at 0.1 µM.

Assay [11] deals with T2, Ephrin type-B receptor 2 (Homo sapiens). Particulars: at 1 µM.
The target of assay [12] is T3, Ephrin type-B receptor 3 (Homo sapiens) (UniProt P54753).
T3 sequence (whole entry): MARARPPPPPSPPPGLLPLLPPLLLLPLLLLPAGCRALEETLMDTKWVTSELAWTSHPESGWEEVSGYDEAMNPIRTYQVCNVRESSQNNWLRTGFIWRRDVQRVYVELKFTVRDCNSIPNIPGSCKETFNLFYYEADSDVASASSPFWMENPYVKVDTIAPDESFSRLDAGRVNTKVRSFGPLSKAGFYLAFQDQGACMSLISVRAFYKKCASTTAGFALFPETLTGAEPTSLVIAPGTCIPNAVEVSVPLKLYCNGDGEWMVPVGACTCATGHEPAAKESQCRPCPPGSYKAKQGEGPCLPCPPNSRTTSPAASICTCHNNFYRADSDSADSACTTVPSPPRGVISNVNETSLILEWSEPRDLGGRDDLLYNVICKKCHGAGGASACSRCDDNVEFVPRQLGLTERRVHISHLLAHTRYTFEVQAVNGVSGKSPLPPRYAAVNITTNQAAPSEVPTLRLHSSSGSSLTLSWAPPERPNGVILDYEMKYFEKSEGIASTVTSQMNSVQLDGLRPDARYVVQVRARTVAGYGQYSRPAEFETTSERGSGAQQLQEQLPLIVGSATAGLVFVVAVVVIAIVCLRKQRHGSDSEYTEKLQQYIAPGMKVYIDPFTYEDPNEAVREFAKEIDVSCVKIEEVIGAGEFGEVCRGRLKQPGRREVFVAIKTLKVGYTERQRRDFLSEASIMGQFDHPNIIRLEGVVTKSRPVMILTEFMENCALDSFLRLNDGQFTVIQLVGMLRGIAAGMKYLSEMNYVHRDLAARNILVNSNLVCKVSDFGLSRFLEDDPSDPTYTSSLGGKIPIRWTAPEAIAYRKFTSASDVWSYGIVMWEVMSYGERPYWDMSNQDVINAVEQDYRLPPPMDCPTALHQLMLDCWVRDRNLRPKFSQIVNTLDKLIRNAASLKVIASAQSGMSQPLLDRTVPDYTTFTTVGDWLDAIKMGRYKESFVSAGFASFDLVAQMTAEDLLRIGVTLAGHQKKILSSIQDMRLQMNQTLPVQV
The following applies: at 0.1 µM.

Assay [13] addresses T3, Ephrin type-B receptor 3 (Homo sapiens). Particulars: at 1 µM.
In assay [14] the target is T4, Ephrin type-B receptor 4 (Homo sapiens) (UniProt P54760).
T4 sequence (whole entry): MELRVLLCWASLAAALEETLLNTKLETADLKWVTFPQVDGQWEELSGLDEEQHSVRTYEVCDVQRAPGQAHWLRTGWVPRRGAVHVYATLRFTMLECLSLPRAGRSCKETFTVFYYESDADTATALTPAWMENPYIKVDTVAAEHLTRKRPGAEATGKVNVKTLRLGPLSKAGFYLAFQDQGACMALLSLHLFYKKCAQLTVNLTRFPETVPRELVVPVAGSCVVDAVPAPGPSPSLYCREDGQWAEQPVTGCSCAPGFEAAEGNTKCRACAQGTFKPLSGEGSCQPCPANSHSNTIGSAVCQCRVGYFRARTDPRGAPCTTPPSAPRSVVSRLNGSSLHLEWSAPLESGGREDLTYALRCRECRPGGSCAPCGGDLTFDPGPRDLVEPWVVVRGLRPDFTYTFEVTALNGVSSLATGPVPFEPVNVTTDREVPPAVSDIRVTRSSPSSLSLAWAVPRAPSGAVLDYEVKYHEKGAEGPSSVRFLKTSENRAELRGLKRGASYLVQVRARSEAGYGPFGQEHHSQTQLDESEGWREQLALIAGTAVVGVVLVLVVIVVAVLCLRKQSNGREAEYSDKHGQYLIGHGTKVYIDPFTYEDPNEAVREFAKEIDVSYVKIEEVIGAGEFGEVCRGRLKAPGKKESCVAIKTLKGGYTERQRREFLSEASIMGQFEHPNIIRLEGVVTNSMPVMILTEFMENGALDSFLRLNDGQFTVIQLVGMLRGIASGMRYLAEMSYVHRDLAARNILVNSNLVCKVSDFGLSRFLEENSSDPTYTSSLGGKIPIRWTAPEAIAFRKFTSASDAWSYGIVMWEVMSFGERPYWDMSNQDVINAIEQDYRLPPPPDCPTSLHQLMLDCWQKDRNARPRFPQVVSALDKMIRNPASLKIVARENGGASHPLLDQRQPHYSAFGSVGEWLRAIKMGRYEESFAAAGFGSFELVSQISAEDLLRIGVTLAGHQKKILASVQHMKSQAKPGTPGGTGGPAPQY
The following applies: at 0.1 µM.

Assay [15] deals with T4, Ephrin type-B receptor 4 (Homo sapiens). The following applies: at 1 µM.
Assay [16] concerns the target Receptor tyrosine-protein kinase erbB-2 (Homo sapiens) (UniProt P04626). The following applies: at 0.1 µM.
Assay [17] has the same target. The following applies: at 1 µM.
Assay [18] has as its target Receptor tyrosine-protein kinase erbB-4 (Homo sapiens) (UniProt Q15303). Particulars: at 0.1 µM.
Assay [19] has the same target. Particulars: at 1 µM.
Assay [20] addresses Tyrosine-protein kinase Fer (Homo sapiens) (UniProt P16591). The following applies: at 0.1 µM.

Sequence of Tyrosine-protein kinase Fer (Homo sapiens) (P16591 whole entry, looked up): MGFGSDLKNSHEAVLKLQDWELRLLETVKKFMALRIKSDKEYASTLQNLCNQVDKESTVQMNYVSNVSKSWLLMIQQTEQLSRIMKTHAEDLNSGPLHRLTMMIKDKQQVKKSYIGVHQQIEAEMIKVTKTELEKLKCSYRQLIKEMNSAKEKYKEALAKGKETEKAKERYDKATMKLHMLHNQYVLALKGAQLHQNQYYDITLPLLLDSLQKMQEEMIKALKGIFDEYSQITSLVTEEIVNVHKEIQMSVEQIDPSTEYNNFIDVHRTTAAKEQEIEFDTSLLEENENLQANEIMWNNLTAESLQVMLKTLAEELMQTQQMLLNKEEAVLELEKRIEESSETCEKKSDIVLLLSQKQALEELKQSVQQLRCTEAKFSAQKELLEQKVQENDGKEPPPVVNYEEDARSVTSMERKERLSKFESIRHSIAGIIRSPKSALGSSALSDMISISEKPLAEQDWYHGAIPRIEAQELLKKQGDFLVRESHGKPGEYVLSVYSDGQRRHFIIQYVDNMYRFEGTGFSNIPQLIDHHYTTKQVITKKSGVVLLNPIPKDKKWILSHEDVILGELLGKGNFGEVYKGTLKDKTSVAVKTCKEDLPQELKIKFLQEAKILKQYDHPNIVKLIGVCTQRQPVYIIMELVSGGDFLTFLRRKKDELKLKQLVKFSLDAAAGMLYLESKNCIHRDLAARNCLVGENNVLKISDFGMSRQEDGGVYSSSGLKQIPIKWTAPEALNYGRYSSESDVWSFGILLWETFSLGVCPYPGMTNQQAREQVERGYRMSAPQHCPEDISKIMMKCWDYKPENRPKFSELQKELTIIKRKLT
Sequence of Ephrin type-A receptor 2 (Homo sapiens) (P29317 whole entry): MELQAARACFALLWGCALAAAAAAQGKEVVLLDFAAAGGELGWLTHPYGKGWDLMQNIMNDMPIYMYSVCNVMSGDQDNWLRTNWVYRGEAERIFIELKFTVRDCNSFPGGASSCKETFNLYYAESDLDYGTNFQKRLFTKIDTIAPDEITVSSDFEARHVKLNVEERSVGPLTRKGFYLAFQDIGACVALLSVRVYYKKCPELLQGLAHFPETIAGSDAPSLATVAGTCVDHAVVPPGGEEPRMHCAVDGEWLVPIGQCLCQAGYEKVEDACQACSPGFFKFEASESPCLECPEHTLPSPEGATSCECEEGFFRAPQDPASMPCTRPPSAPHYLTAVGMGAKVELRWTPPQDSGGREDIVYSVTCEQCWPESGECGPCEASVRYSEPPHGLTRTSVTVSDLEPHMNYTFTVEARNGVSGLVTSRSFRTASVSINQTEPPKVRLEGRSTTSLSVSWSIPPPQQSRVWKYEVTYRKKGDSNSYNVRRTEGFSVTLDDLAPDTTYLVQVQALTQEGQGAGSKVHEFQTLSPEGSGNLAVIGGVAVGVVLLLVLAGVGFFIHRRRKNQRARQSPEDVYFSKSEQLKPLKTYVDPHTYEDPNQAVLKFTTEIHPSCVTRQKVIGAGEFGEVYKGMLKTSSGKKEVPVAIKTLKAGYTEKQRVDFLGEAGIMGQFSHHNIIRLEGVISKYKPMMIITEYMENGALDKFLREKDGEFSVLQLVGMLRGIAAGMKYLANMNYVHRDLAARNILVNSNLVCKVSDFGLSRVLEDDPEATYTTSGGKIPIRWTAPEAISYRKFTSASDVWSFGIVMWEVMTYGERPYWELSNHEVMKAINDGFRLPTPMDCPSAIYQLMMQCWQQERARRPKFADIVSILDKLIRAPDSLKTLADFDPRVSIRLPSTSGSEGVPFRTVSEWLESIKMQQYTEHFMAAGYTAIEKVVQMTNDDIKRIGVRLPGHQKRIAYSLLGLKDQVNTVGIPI
Sequence of Epidermal growth factor receptor (Homo sapiens), P00533 [L858R,T790M] (P00533 whole entry T790M/L858R, looked up): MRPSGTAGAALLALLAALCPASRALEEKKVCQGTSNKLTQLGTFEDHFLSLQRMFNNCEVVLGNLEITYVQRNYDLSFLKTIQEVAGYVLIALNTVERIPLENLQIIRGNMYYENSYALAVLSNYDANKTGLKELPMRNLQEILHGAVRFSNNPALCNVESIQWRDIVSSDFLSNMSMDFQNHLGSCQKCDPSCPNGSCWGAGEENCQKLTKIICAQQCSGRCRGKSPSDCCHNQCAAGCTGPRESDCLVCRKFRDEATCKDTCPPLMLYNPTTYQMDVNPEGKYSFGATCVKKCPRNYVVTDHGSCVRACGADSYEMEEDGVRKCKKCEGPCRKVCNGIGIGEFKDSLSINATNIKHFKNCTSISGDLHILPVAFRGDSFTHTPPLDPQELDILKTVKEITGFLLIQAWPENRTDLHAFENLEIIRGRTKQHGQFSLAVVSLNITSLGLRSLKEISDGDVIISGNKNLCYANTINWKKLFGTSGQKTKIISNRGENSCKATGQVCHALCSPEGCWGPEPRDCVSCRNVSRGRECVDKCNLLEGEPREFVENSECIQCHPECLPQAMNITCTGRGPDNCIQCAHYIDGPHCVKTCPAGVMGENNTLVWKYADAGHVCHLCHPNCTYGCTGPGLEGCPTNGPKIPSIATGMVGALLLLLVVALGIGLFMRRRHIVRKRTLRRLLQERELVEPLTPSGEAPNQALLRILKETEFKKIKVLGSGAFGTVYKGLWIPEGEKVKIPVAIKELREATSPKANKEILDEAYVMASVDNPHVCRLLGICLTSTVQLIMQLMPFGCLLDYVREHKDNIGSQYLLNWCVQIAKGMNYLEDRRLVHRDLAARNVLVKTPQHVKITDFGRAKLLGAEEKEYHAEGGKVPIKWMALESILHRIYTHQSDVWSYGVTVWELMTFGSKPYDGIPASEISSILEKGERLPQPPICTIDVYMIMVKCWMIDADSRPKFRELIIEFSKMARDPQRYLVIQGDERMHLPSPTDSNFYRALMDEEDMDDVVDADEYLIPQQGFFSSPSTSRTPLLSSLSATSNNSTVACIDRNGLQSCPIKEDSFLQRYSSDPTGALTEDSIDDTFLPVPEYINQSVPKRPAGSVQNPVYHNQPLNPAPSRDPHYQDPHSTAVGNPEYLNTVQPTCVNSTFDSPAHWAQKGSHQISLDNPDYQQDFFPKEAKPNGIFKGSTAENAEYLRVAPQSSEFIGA
Sequence of Receptor tyrosine-protein kinase erbB-2 (Homo sapiens) (P04626 whole entry): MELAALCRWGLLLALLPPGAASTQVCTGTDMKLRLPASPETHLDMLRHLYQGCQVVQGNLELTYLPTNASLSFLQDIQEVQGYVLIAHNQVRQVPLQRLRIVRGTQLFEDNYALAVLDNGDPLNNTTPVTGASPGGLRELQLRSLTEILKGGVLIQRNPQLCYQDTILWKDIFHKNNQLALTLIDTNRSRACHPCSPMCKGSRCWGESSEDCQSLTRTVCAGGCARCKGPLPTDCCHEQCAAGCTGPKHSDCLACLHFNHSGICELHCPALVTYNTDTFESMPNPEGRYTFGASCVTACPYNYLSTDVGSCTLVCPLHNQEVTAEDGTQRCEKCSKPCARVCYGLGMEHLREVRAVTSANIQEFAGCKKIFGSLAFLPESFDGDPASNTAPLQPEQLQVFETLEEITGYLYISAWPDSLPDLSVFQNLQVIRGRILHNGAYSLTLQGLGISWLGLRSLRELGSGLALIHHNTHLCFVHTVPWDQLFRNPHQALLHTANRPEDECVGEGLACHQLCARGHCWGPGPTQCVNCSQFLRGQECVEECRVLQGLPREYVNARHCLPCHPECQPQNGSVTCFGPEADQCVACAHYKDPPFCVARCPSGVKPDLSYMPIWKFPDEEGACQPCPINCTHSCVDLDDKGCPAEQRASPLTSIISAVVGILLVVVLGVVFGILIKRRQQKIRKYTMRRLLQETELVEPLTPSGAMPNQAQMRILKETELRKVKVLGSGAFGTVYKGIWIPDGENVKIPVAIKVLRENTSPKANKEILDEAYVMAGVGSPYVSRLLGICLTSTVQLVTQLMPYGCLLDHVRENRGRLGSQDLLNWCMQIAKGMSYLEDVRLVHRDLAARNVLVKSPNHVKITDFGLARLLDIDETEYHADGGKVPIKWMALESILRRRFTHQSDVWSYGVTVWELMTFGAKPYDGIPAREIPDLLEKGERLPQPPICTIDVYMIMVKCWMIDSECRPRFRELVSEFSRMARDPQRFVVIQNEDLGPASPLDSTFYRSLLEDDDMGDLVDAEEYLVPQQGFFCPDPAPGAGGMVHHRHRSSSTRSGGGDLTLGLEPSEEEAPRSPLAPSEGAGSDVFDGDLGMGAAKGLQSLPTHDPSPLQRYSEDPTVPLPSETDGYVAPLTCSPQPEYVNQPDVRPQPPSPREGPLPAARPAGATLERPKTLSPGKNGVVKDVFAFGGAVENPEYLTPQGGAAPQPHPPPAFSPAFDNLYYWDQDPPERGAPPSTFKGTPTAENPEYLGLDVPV

What is called inhibition is the change of the read-out against control, counted positive when it falls. In the case of `N#Cc1cccc(Nc2nccc(-c3cnn4ncccc34)n2)c1`, the inhibition was 6.4% in assay [1]; 0.25% in assay [2]; 9.41% in assay [3]; 2.26% in assay [4]; 15% in assay [5]; 8.11% in [6]. The inhibition in assay [7] is 19.2%; in assay [8] it was 13%; in assay [9], 43.8%; in assay [10], 15.1%; in [11], 46.2%; in [12], 4.19%. The inhibition was determined as 3.9% in assay [13]; 5.63% in assay [14]; 22.5% in assay [15]; 1.23% in [16]; 5.3% in [17]; 8.57% in [18]. Besides, the inhibition in assay [19] was 19.1%; in [20], 9.92%.

For the molecule `CS(=O)(=O)CCNCc1nc(-c2ccc3ncnc(Nc4ccc(OCc5cccc(C(F)(F)F)c5)cc4)c3c2)cs1`, the inhibition in assay [1] was -0.12%; in assay [2] it was -2.33%; in [3], -3.57%; in assay [4], 1.44%; in assay [5], 0.05%; in [6], 2.99%. The inhibition was found to be 3.51% in assay [7]; 0.66% in assay [8]; 7.07% in assay [9]; 0.86% in assay [10]; 6.37% in assay [11]; 2.8% in assay [12]. The inhibition in [13] is 3.98%; in assay [14], -1.44%; in [15], 2.09%; in assay [16] it was 4.71%; in [17] it was 4.32%; in [18] it was 6.42%. Also, the inhibition in [19] stood at 25.6%; in [20], 3.78%.

In the case of `CCOc1nccc2c1nc(-c1nonc1N)n2CC`, the inhibition in assay [1] is 5.62%; in assay [2], -0.04%; in assay [3], 4.96%; in assay [4] it was 2.57%; in assay [5], 1.93%; in assay [6], 2.43%. Further, the inhibition in assay [7] is 6.98%; in assay [8], 11.7%; in [9], -8.98%; in assay [10] it was 9.96%; in assay [11], 13.1%; in assay [12] it was 1.72%. Besides, the inhibition in assay [13] is 2.82%; in assay [14], 2.78%; in assay [15], 0.5%; in assay [16] it was 3.01%; in assay [17], 9.5%; in [18] it was 6.98%. Moreover, the figures for the inhibition in assay [19] and in [20] were 18% and 5.59%, respectively.

As for `N#Cc1c(NC(=O)c2ccccc2F)sc2c1CCCC2`, the inhibition in assay [1] was -1.31%; in [2] it was -0.25%; in [3] it was -0.34%; in assay [4], -2.61%; in [5], -2.44%; in assay [6], -3.2%. In addition, the inhibition was -1.65% in assay [7]; -3.04% in assay [8]; -0.99% in assay [9]; -7.95% in assay [10]; -0.34% in assay [11]; 3.63% in [12]. In addition, the inhibition is 0.77% in [13]; -2.29% in [14]; 0.07% in assay [15]; -3.55% in [16]; 1.39% in [17]; -2.08% in assay [18]. The inhibition in assay [19] was 0.66%; in assay [20], -1.19%.
